Experimental data as given in the supplement of paper PMC11732987, “Enantioselective OTUD7B fragment discovery through chemoproteomics screening and high-throughput optimisation” (Communications Chemistry, 2025).

Assays:
Assay in all cases: log2 ratio of Biotin-Ahx-Ub-VS probe labelling (fragment/DMSO); higher = less target engagement (more negative = stronger competition), active = hit call of the paper (q ≤ 0.05, log2 ratio ≤ -1)
Conditions in all cases: compound concentration: 200 uM; treatment time: 3 h
USP19 = molecular target: T1, USP19 (UniProt O94966)
T1 sequence (whole entry): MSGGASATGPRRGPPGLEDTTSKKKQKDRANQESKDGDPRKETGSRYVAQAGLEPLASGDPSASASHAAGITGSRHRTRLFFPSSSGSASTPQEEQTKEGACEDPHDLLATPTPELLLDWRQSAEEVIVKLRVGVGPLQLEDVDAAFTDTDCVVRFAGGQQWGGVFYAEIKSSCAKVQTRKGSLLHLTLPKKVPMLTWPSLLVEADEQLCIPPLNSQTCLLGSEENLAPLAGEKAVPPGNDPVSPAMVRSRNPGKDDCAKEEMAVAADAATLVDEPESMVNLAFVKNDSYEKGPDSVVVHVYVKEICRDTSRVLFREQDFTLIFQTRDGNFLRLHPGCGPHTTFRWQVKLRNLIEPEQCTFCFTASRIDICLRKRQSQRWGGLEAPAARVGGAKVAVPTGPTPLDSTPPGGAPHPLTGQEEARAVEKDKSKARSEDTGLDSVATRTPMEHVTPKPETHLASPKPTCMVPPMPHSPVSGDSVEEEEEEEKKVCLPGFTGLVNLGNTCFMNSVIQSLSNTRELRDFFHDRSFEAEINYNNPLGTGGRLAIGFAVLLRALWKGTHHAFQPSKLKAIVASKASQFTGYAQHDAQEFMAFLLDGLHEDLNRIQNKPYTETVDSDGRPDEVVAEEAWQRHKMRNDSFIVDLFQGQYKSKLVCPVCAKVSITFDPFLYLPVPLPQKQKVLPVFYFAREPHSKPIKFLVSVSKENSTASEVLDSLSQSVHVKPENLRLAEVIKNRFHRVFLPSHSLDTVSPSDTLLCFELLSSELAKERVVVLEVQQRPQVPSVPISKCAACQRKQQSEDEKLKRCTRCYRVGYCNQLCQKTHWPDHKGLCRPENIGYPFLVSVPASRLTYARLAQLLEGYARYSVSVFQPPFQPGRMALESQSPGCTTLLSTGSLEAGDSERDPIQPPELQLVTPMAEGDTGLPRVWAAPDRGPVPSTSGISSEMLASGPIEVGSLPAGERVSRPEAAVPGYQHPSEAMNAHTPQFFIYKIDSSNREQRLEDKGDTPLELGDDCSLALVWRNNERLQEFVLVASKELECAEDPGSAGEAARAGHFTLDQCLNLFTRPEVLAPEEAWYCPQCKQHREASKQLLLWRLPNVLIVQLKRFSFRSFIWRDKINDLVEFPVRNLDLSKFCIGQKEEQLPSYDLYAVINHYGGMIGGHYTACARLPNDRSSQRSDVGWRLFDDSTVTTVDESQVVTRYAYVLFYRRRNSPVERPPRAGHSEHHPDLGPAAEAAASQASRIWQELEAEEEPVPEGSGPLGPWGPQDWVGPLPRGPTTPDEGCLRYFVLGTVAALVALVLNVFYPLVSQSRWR
Procedure, shortened: (§1)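 HEK293T lysate (495 µg per sample, in Tris/CHAPS/IGEPAL buffer with protease inhibitors) was treated in triplicate with fragment at 200 µM or with DMSO for 3 h. It was then treated with Biotin-Ahx-Ub-VS (0.5 µM final) for 1 h. Labelled DUBs were NeutrAvidin-enriched, digested with LysC and trypsin, and run by diaPASEF LC-MS/MS. Spectronaut label-free quantities were global-median-normalised. Values are average log2 ratios fragment/DMSO by unpaired t-test, using proteins with ≥2 unique peptides.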

USP24 = USP24 (UniProt Q9UPU5)
Chain of USP24 (Q9UPU5 whole entry): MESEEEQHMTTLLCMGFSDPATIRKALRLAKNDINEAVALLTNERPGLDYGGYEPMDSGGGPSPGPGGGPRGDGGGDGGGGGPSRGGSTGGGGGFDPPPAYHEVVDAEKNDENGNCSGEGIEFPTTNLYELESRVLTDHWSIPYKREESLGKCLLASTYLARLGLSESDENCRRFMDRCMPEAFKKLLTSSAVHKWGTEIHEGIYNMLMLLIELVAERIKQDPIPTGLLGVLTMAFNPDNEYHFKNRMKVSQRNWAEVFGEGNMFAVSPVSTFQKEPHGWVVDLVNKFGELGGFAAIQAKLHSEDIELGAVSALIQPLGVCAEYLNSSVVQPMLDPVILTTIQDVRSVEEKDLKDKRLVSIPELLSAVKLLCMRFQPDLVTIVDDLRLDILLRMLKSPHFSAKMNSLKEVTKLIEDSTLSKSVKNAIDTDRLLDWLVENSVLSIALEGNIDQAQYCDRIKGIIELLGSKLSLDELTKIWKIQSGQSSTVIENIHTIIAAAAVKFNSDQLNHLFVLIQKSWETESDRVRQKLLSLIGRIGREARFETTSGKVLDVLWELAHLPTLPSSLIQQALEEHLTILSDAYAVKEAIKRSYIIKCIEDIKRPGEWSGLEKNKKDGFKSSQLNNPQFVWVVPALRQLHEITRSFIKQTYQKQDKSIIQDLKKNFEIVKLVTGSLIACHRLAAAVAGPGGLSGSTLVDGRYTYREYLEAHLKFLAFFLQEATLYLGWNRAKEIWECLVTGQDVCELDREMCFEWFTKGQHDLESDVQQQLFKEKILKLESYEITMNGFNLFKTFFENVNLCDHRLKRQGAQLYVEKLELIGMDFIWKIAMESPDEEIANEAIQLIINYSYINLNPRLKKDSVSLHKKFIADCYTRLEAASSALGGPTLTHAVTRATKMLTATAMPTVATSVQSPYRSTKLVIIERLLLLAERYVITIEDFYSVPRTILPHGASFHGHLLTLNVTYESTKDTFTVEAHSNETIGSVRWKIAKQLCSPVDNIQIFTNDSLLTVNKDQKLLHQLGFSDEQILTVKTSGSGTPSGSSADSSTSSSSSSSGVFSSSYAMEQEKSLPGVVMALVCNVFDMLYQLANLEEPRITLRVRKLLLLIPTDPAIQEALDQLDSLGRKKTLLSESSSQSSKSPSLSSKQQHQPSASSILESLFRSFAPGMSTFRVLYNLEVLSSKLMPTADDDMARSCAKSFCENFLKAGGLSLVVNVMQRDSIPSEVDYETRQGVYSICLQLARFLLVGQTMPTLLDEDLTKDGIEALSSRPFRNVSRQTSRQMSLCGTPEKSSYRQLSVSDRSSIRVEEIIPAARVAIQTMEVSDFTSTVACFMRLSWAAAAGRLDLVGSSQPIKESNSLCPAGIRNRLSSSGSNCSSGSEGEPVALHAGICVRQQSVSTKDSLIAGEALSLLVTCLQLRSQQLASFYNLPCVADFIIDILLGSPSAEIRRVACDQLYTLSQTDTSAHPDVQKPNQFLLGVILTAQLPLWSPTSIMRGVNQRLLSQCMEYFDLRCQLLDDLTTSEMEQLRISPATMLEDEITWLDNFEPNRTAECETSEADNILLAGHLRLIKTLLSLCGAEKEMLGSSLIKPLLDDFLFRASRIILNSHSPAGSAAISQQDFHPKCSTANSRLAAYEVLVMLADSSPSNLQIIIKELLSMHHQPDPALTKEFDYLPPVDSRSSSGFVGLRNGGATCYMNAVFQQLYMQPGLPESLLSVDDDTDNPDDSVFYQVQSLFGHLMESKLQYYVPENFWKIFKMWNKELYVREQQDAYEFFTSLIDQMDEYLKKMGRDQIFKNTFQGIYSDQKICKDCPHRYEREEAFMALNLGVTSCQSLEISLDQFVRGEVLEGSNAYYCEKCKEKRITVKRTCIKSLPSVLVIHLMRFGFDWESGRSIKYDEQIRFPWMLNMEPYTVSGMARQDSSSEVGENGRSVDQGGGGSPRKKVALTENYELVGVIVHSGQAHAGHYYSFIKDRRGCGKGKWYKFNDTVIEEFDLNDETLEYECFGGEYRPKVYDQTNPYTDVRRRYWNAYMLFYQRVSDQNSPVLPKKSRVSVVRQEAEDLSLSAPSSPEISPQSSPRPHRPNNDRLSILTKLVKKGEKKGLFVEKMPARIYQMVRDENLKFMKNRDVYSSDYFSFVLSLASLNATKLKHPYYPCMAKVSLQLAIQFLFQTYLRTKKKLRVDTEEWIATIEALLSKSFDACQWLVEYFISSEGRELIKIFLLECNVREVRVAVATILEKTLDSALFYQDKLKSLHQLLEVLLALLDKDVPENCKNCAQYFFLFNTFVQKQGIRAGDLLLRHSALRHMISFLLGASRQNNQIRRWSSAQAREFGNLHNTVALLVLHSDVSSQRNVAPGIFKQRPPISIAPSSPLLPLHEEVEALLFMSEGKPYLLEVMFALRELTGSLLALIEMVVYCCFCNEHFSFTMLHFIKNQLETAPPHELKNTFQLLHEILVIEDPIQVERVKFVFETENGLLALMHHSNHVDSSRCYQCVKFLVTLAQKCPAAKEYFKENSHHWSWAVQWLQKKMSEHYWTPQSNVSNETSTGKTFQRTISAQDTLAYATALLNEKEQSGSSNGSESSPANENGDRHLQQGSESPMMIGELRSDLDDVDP
Procedure, shortened: as §1

USP25 = molecular target: T2, USP25 (UniProt Q9UHP3)
T2 sequence (whole entry): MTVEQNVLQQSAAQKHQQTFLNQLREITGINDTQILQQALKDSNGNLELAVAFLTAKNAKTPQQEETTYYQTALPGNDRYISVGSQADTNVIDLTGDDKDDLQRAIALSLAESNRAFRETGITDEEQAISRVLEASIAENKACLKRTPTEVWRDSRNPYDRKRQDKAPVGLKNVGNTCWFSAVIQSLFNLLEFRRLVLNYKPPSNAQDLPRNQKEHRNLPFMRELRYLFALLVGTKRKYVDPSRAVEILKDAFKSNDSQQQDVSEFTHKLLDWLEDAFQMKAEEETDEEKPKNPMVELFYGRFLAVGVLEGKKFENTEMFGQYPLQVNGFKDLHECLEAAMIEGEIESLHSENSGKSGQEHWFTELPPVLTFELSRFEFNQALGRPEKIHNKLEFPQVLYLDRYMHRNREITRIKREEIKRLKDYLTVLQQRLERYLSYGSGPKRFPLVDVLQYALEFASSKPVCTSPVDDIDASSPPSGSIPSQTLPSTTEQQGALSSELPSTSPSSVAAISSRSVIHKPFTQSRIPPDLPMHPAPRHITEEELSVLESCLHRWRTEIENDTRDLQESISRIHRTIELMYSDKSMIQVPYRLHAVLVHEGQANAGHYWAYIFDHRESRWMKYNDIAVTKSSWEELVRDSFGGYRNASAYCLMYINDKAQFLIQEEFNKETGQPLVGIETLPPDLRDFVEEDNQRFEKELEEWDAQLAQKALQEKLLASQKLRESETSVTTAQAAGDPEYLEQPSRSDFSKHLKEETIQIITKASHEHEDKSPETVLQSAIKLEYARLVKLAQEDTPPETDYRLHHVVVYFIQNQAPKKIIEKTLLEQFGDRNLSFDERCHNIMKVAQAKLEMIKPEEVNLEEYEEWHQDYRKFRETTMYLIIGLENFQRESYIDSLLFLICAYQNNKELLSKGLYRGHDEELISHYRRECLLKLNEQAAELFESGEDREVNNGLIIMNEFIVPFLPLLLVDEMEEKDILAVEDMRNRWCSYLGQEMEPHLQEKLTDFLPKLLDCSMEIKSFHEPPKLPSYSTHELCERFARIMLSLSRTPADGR
Procedure, shortened: as §1

USP28 = molecular target: T3, USP28 (UniProt Q96RU2)
T3 sequence (whole entry): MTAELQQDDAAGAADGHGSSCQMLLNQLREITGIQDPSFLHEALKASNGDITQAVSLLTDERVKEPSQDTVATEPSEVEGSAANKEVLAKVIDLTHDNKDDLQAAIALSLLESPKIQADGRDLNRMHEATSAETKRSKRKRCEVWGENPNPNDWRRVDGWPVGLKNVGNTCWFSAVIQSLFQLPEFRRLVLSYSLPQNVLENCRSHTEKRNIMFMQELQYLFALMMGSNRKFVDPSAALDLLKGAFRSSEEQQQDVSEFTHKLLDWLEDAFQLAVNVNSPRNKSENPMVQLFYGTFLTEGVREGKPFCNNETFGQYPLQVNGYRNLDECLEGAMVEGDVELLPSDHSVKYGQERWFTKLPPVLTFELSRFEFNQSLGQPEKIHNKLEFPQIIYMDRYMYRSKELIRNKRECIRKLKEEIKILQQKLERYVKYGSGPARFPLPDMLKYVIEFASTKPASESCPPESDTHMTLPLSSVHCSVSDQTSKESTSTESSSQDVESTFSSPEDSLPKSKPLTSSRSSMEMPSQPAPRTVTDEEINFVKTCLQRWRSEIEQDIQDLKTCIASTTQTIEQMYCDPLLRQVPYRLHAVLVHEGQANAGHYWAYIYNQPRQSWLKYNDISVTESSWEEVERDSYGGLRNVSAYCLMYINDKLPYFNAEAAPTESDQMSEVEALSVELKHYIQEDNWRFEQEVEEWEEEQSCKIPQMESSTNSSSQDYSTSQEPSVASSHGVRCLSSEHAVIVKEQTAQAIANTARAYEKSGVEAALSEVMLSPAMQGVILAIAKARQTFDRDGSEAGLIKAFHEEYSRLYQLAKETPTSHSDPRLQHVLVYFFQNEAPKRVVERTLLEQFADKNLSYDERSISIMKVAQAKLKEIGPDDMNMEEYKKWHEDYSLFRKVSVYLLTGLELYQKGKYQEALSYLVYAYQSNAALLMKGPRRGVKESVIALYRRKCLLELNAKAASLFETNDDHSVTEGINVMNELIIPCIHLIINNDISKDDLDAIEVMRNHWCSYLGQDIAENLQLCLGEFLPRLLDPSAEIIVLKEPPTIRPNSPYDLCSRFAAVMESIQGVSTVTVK
Procedure, shortened: as §1

Measured: log2 ratio of Biotin-Ahx-Ub-VS probe labelling

O=C(CCl)NCc1ccc(Cl)cc1
inactive: USP19 -0.0819 | USP24 -0.0304 | USP25 -0.395 | USP28 -0.414
